# Bioassay records: PubChem, National Center for Advancing Translational Sciences (NCATS)
# CHX counter: affects cycloheximide protein synthesis inhibition readout, counter-screen | cell reporter, cycloheximide protein synthesis inhibition counterscreen | max response, % | 300,000 compounds, 12% hits | AID 2314; in the data active = max response mostly above about 13%, no sharp cut-off; inactive = mostly below about 14%; also: read at 38.3 µM for the half of the compounds with a filed dose; 0% is about no effect
# Shiga toxin inh: inhibitors of Shiga toxin in Vero cells | Vero cells, Shiga toxin protein synthesis inhibition reporter | AID 2315 | 290,000 compounds, 9.2% hits | inhibition, % at 38.7 µM; in the data active = inhibition mostly above about 28%, no sharp cut-off; inactive = mostly below about 43%; also: 0% is about no effect
# AMA1-RON2 inh: inhibitors of Plasmodium falciparum AMA1-RON2 interaction; AID 720542; 360,000 compounds, 0.2% hits; AlphaScreen AMA1-biotinylated RON2 peptide binding; Potency, µM (doses to about 58.2 µM), for the others: top-dose activity change, negative = inhibition, most hits filed as inhibitors; active = well fitted inhibition curve with a large enough effect; inconclusive = small, poorly fitted or top-dose-only effect; inactive = no such curve, though single readings can be large or run the other way;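 also: potency is read from the fitted curve at half-maximal effect; 0% = vehicle wells and -100% = peptide control; nearly all actives have a fitted effect of over 45% in size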
#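 AMA1 (3D7) with his tag at 25 nM final met compounds first, then biotinylated RON2 peptide at 25 nM; detection used donor plus acceptor beads, 10 µg/mL apiece, read by AlphaScreen after 30 min at room temperature.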
# Marburg entry inh: blocks Marburg virus binding to or entry into cells; Marburg virus pseudotyped entry inhibition, cell reporter; Potency, µM (highest dose often 37.8 µM), inactives show at the top dose activity change, negative = inhibition, most hits filed as inhibitors; 300,000 compounds, 1.8% hits; AID 540276; calls by dose curve; tested in HEK293 cells; also: potency is read from the fitted curve at half-maximal effect; % is scaled to controls: 0 for no effect and ±100 for the full control effect
# LASV entry inh: inhibitors of Lassa virus binding or cell entry; Lassa virus pseudotype entry inhibition, cell reporter; Potency, µM (doses to about 37.9 µM), for inactives: top-dose activity change, negative = inhibition, most hits filed as inhibitors; 300,000 compounds, 1.2% hits; AID 540256; calls by dose curve; tested in HEK293 cells; also: potency is read from the fitted curve at half-maximal effect; % is scaled to controls: 0 for no effect and ±100 for the full control effect; nearly all actives have a fitted effect of over 50% in size
# * marks the source's active call; other numbers are inactive results; ? = inconclusive; . = no result given; + = active, no number; ! = not active in a repeat; [ ] = another dose, or the depositor's remark. The entries come from a sample that favours hits as a whole.
SMILES,CHX counter,Shiga toxin inh,AMA1-RON2 inh,Marburg entry inh,LASV entry inh
Cc1cccc(NC(=O)C(=O)NCC(c2cccnc2)N2CCc3ccccc3C2)c1C (stereo unspecified),.,.,.,.,7%[46.1 µM]
O=C(CNC(=O)c1ccccc1F)N/N=C/c1cccs1,30*,53*,28%,.,.
COc1ccc(C(CNC(=O)CCC(=O)c2ccc(C)s2)N2CCOCC2)cc1 (stereo unspecified),.,.,-5%,.,.
O=C(Nc1ccc(F)cc1)c1oc2ccccc2c1NC(=O)C1CC1,-1,-6,4%,.,.
COc1ccc(Nc2nc(-c3sc(N)nc3C)cs2)cc1,25*,56*,70%,21%,1%
Cc1ccccc1C1=C/C(=C(\SS/C(C(=O)c2ccc(OCC(=O)O)c(Cl)c2Cl)=C2\C=C(c3ccccc3C)SS2)C(=O)c2ccc(OCC(=O)O)c(Cl)c2Cl)SS1,.,.,-29%,?,?
CN1C(=O)C(CC(=O)Nc2ccc(F)cc2)N(CCCc2ccccc2)C1=S (stereo unspecified),10,-4,?,11µM*,?
CC1CN(CCOc2cccc(Oc3ccccc3)c2)CC(C)O1 (stereo unspecified),-3,.,25µM*,.,.
CC1=NN(c2ccccc2)C(=O)/C1=C\c1sccc1C,11,-4,?,0%[14.2 µM],-23%
CN1CCC(=O)N([C@H](CN=[N+]=[N-])c2ccccc2)CC1,23*,20*,9%,.,.
Cn1c(C(=O)N2CCc3ccccc3C2)cc2oc3ccccc3c21,38*,61*,-13%,?,8%
Cc1noc(C)c1C(=O)N1CCC1(C)C(=O)NS(=O)(=O)c1ccccc1Cl (stereo unspecified),.,.,-7%,.,.
Cc1nc(CCNC(=O)c2ccccc2)cs1,17*,17,-14%,4%,24%
Cc1ccc(C(=O)ONc2ccc(N=O)cc2)cc1,46*,85*,1%,23%,7%
Cc1cc(N2CCOCC2)nc2ccc(NC(=O)CCC(=O)N3CCN(c4ccccc4F)CC3)cc12,22*,29,-9%,?,?
Cc1ccc(NC(=O)C(NC2CCCc3ccccc32)c2ccccc2)c([N+](=O)[O-])c1 (stereo unspecified),22*,+,-15%[2.32 µM],?,-13%
C=C1C(C(=O)N2CCOCC2)C1C(=O)N1CCOCC1 (stereo unspecified),-3,-2,-4%,1%,22%
Cc1ccc(-c2cc(C(F)(F)F)n3nc(-c4cccc(Br)c4)cc3n2)cc1,.,.,.,-4%[46.1 µM],17%[46.1 µM]
O=C(c1ccc(S(=O)(=O)N2CCCC2)cc1)N(c1ccc(F)cc1)C1C=CS(=O)(=O)C1 (stereo unspecified),-2,33,2%,-1%,?
O=C(CCCn1c(=S)[nH]c2cc3c(cc2c1=O)OCO3)NCCc1ccccc1Cl,0,-2,116%,.,.
Fc1ccc(-c2cnc(-c3cccs3)o2)cc1,42*,134*,-18%,11%,-2%
Cc1csc(SCC(=O)Nc2cc(S(=O)(=O)N(C)C)ccc2C)n1,.,.,26%,-28%[46.1 µM],6%
O=C(Oc1ccccc1)c1ccc(NC(=O)c2ccco2)cc1,53*,100*,1%,?,2%
CCOc1ccc2nc(N3CCC(C(=O)NCCCN4CCOCC4)CC3)sc2c1,37*,56*,7%,?,-11%
CC(=O)c1c(C)[nH]c(C(=O)OCCCCN2C(=O)c3ccccc3C2=O)c1C,7,-21,5%,8.2µM*,?
SMILES,CHX counter,Shiga toxin inh,AMA1-RON2 inh,Marburg entry inh,LASV entry inh
CC(=O)Nc1sc(NC(=O)c2ccc(Cl)cc2)nc1-c1cccs1,-3,-14,-4%,?,4%
Cc1ccc(NC(=O)CCc2nnc3ccc(NCc4ccco4)nn23)cc1,35*,18,33%,14%[46.1 µM],-17%[46.1 µM]
Nc1nn(-c2cccc(F)n2)cc1-c1ccc(Cl)cc1,23*,77*,-11%,?,?
COc1ccccc1NC(=O)COC(=O)c1ccccc1OCC(=O)Nc1ccc(SC(F)F)cc1,-1,-11,-12%,-1%,3%
O=C(Nc1cnccn1)c1ccc(Cl)cc1,5,58*,-13%,10%[46.1 µM],23%[46.1 µM]
O=C(CNC(=O)c1ccccc1Cl)Nc1ccc(F)cc1,19*,11,-10%,?,11%
O=C(COc1ccccc1F)NCCc1ccc2c(c1)OCCO2,.,.,-8%,?,13%[46.1 µM]
CCc1ccc(NC(=O)c2onc(C)c2Cl)cc1,59*,56*,0%,.,.
CCN1CCN(S(=O)(=O)c2c[nH]c(C(=O)OC)c2)CC1,-1,-7,-1%,.,.
Cc1ccc(NC(=O)COC(=O)c2nn(-c3ccc(Cl)cc3)cc2O)cc1,.,.,-2%,3%,14%
COc1cc(/C=N/NC(=O)CN(Cc2ccco2)S(=O)(=O)c2ccccc2)ccc1O,18*,-4,3%,7%,-11%
CCS(=O)(=O)c1ccc(O)c(NC(=O)/C=C/c2ccccc2)c1,28*,73*,6%,?,4%
CNC(=O)c1cc(C(=O)c2ccc(C(F)(F)F)cc2)c[nH]1,27*,60*,5%,17%[46.1 µM],0%[46.1 µM]
COc1ccccc1NC(=O)/C=C1\NC(=O)CS1,45,84,-10%,-9%[46.1 µM],-10%
Cc1cc(OCC(=O)N2CCOCC2)cc2oc(=O)c3ccccc3c12,21*,36*,1%,?,1%
Cc1ccc2cc(NC(=O)Cc3ccccc3)ccc2n1,53*,92*,-4%,.,.
O=S(=O)(c1cccc(-c2n[nH]c(=S)n2C2CCCC2)c1)N1CCOCC1,0,-5,71%,-3%[46.1 µM],-6%
S=C(Nc1ccccc1)c1ccccn1,47*,80*,-53%,?,?
COc1cccc(C2=CC(c3cc(OC)ccc3OC)n3nnnc3N2)c1 (stereo unspecified),15,-5,-1%,?,?
CC(C)[C@H](NC(=O)NCCc1ccccc1)C(=O)O,1,-4,7%,?,-13%
CC(C)C(=O)N1c2nc(-c3ccco3)nn2C2(CCCCC2)[C@@H]2CCCC[C@@H]21,.,.,.,-12%[46.1 µM],?
O=C(CSc1nnc(NC(=O)C2CC(=O)N(c3ccc(F)cc3)C2)s1)NCc1ccco1 (stereo unspecified),-3,-4,11%,?,3%
Nc1nn(-c2cccc(F)n2)cc1-c1ccccc1,40*,107*,-27%,?,?
O=[N+]([O-])c1cccc(NC(=S)N2CCCC2)c1,2,-5,-1%,4%[46.1 µM],2%[46.1 µM]
CC(=O)Nc1nnc(SCc2ccccc2F)s1,24*,44*,1%,17%,23%
SMILES,CHX counter,Shiga toxin inh,AMA1-RON2 inh,Marburg entry inh,LASV entry inh
Cc1cnc(C2OCCO2)c2cccc([N+](=O)[O-])c12,.,.,-2%,.,.
Cc1ccc(OCC(=O)Nc2ccc(S(=O)(=O)N(C)C3CCN(C)CC3)cc2)c(C)c1,-2,-6,-12%,.,.
CN(Cc1ccccc1)Cc1ccccc1C(O)c1ccccc1 (stereo unspecified),.,.,-22%,?,18%
Cc1ccc(C2=NS(=O)(=O)N(C)C(C(=O)Nc3ccc4c(c3)OCO4)=C2)cc1,18*,18*,-9%,.,.
CC1=CC(C/C(C)=C/COc2ccc3ccc(=O)oc3c2)OC1=O (stereo unspecified),16*,24*,17%,.,.
CC(=O)c1sc(NC(=O)c2ccccc2F)nc1C,28*,43*,-21%,.,.
O=[N+]([O-])c1ccc(O)c(C(C#Cc2ccccc2)N2CCOCC2)c1 (stereo unspecified),26*,66*,0%,?,?
